The supplement of paper PMC4466140

What was measured:
Experiment in all cases: SPOT peptide array binding signal intensity (averaged, normalized) (arbitrary units (background-subtracted, floor 0; scale differs between SH3 domains)); higher = stronger binding of the SH3 domain to the peptide
AgAbp1 = target: AgAbp1
Method in brief: (§1)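 Detection of bound protein relied on anti-GST antibody, an HRP anti-mouse secondary and luminol, with imaging and quantification in Genespotter. The bound protein was GST-fused SH3 domains from four yeast species, incubated at 10 μg/ml overnight at 4°C in TBS-based blocking buffer on cellulose membranes carrying synthetic 15-mer peptides with cysteines replaced by serines. Binding signal is normalized, background-subtracted spot intensity averaged over replicates, in arbitrary units that differ between domains.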

AgBbc1 = target: AgBbc1
Method in brief: as §1

AgBem1-D1 = target: AgBem1-D1
Method in brief: as §1

AgBzz1-D1 = target: AgBzz1-D1
Method in brief: as §1

AgBzz1-D2 = target: AgBzz1-D2
Method in brief: as §1

AgCyk3 = target: AgCyk3
Method in brief: as §1

AgFus1 = target: AgFus1
Method in brief: as §1

AgHof1 = target: AgHof1
Method in brief: as §1

AgHse1 = target: AgHse1
Method in brief: as §1

AgLsb1 = target: AgLsb1
Method in brief: as §1

AgLsb4 = target: AgLsb4
Method in brief: as §1

AgMyo5 = target: AgMyo5
Method in brief: as §1

AgNbp2 = target: AgNbp2
Method in brief: as §1

AgRvs167 = target: AgRvs167
Method in brief: as §1

AgSho1 = target: AgSho1
Method in brief: as §1

AgSla1-D1-D2 = target: AgSla1-D1-D2
Method in brief: as §1

AgSla1-D3 = target: AgSla1-D3
Method in brief: as §1

CaAbp1-D1 = target: CaAbp1-D1
Method in brief: as §1

CaAbp1-D2 = target: CaAbp1-D2
Method in brief: as §1

CaBbc1 = target: CaBbc1
Method in brief: as §1

CaBem1-D1 = target: CaBem1-D1
Method in brief: as §1

CaBzz1-D1 = target: CaBzz1-D1
Method in brief: as §1

CaBzz1-D2 = target: CaBzz1-D2
Method in brief: as §1

CaCyk3 = target: CaCyk3
Method in brief: as §1

CaFus1 = target: CaFus1
Method in brief: as §1

CaHof1 = target: CaHof1
Method in brief: as §1

CaHse1 = target: CaHse1
Method in brief: as §1

CaLsb1 = target: CaLsb1
Method in brief: as §1

CaLsb4 = target: CaLsb4
Method in brief: as §1

CaMyo5 = target: CaMyo5
Method in brief: as §1

SpBzz1-D2 = target: SpBzz1-D2
Method in brief: as §1

SpCyk3 = target: SpCyk3
Method in brief: as §1

SpHof1 = target: SpHof1
Method in brief: as §1

SpHof1-2 = target: SpHof1-2
Method in brief: as §1

SpHof1-3 = target: SpHof1-3
Method in brief: as §1

SpHse1 = target: SpHse1
Method in brief: as §1

SpLsb1 = target: SpLsb1
Method in brief: as §1

SpLsb4 = target: SpLsb4
Method in brief: as §1

SpMyo1 = target: SpMyo1
Method in brief: as §1

SpNbp2 = target: SpNbp2
Method in brief: as §1

SpPex13 = target: SpPex13
Method in brief: as §1

SpRvs167 = target: SpRvs167
Method in brief: as §1

SpSla1-D1-D2 = target: SpSla1-D1-D2
Method in brief: as §1

SpSla1-D3 = target: SpSla1-D3
Method in brief: as §1

CaNbp2 = target: CaNbp2
Method in brief: as §1

CaRvs167 = target: CaRvs167
Method in brief: as §1

CaRvs167-3 = target: CaRvs167-3
Method in brief: as §1

CaSho1 = target: CaSho1
Method in brief: as §1

CaSla1-D1-D2 = target: CaSla1-D1-D2
Method in brief: as §1

CaSla1-D3 = target: CaSla1-D3
Method in brief: as §1

ScAbp1 = target: ScAbp1
Method in brief: as §1

ScBbc1 = target: ScBbc1
Method in brief: as §1

ScBem1-D1 = target: ScBem1-D1
Method in brief: as §1

ScBzz1-D1 = target: ScBzz1-D1
Method in brief: as §1

ScBzz1-D2 = target: ScBzz1-D2
Method in brief: as §1

ScCyk3 = target: ScCyk3
Method in brief: as §1

ScFus1 = target: ScFus1
Method in brief: as §1

ScHof1 = target: ScHof1
Method in brief: as §1

ScHse1 = target: ScHse1
Method in brief: as §1

ScLsb1 = target: ScLsb1
Method in brief: as §1

ScLsb2 = target: ScLsb2
Method in brief: as §1

ScLsb3 = target: ScLsb3
Method in brief: as §1

ScLsb4 = target: ScLsb4
Method in brief: as §1

ScMyo3 = target: ScMyo3
Method in brief: as §1

ScMyo5 = target: ScMyo5
Method in brief: as §1

ScNbp2 = target: ScNbp2
Method in brief: as §1

ScPex13 = target: ScPex13
Method in brief: as §1

ScRvs167 = target: ScRvs167
Method in brief: as §1

ScSho1 = target: ScSho1
Method in brief: as §1

ScSla1-D1-D2 = target: ScSla1-D1-D2
Method in brief: as §1

ScSla1-D3 = target: ScSla1-D3
Method in brief: as §1

SpAbp1-D1 = target: SpAbp1-D1
Method in brief: as §1

SpBbc1 = target: SpBbc1
Method in brief: as §1

SpBzz1-D1 = target: SpBzz1-D1
Method in brief: as §1

B1: unnamed (peptide)
chain: FIRKRAPTPPAPSRS
SPOT peptide array binding signal intensity (AgAbp1): 948 | SPOT peptide array binding signal intensity (AgBbc1): 334 | SPOT peptide array binding signal intensity (AgBem1-D1): 340 | SPOT peptide array binding signal intensity (AgBzz1-D1): 224 | SPOT peptide array binding signal intensity (AgBzz1-D2): 120 | SPOT peptide array binding signal intensity (AgCyk3): 1 | SPOT peptide array binding signal intensity (AgFus1): 203 | SPOT peptide array binding signal intensity (AgHof1): 65.2 | SPOT peptide array binding signal intensity (AgHse1): 312 | SPOT peptide array binding signal intensity (AgLsb1): 1090 | SPOT peptide array binding signal intensity (AgLsb4): 60 | SPOT peptide array binding signal intensity (AgMyo5): 1.75 | SPOT peptide array binding signal intensity (AgNbp2): 1060 | SPOT peptide array binding signal intensity (AgRvs167): 5.67 | SPOT peptide array binding signal intensity (AgSho1): 14 | SPOT peptide array binding signal intensity (AgSla1-D1-D2): 196 | SPOT peptide array binding signal intensity (AgSla1-D3): 23.2 | SPOT peptide array binding signal intensity (CaAbp1-D1): 2450 | SPOT peptide array binding signal intensity (CaAbp1-D2): 734 | SPOT peptide array binding signal intensity (CaBbc1): 641 | SPOT peptide array binding signal intensity (CaBem1-D1): 813 | SPOT peptide array binding signal intensity (CaBzz1-D1): 1840 | SPOT peptide array binding signal intensity (CaBzz1-D2): 4040 | SPOT peptide array binding signal intensity (CaCyk3): 19.5 | SPOT peptide array binding signal intensity (CaFus1): 334 | SPOT peptide array binding signal intensity (CaHof1): 0.5 | SPOT peptide array binding signal intensity (CaHse1): 10.8 | SPOT peptide array binding signal intensity (CaLsb1): 167 | SPOT peptide array binding signal intensity (CaLsb4): 198 | SPOT peptide array binding signal intensity (CaMyo5): 12.8

B2: unnamed (peptide)
chain: NSMRPPLLIPAATTK
SPOT peptide array binding signal intensity (SpBzz1-D2): 53.8 | SPOT peptide array binding signal intensity (SpCyk3): 3 | SPOT peptide array binding signal intensity (SpHof1): 36 | SPOT peptide array binding signal intensity (SpHof1-2): 31.8 | SPOT peptide array binding signal intensity (SpHof1-3): 41 | SPOT peptide array binding signal intensity (SpHse1): 444 | SPOT peptide array binding signal intensity (SpLsb1): 34.2 | SPOT peptide array binding signal intensity (SpLsb4): 761 | SPOT peptide array binding signal intensity (SpMyo1): 56.2 | SPOT peptide array binding signal intensity (SpNbp2): 116 | SPOT peptide array binding signal intensity (SpPex13): 37 | SPOT peptide array binding signal intensity (SpRvs167): 68.2 | SPOT peptide array binding signal intensity (SpSla1-D1-D2): ≤ 0 | SPOT peptide array binding signal intensity (SpSla1-D3): 200

B3: unnamed (peptide)
chain: AAAPKHAPPPVPNET
SPOT peptide array binding signal intensity (AgAbp1): ≤ 0 | SPOT peptide array binding signal intensity (AgBbc1): ≤ 0 | SPOT peptide array binding signal intensity (AgBem1-D1): ≤ 0 | SPOT peptide array binding signal intensity (AgBzz1-D1): 96 | SPOT peptide array binding signal intensity (AgBzz1-D2): ≤ 0 | SPOT peptide array binding signal intensity (AgCyk3): ≤ 0 | SPOT peptide array binding signal intensity (AgFus1): ≤ 0 | SPOT peptide array binding signal intensity (AgHof1): ≤ 0 | SPOT peptide array binding signal intensity (AgHse1): ≤ 0 | SPOT peptide array binding signal intensity (AgLsb1): ≤ 0 | SPOT peptide array binding signal intensity (AgLsb4): ≤ 0 | SPOT peptide array binding signal intensity (AgMyo5): 2020 | SPOT peptide array binding signal intensity (AgNbp2): ≤ 0 | SPOT peptide array binding signal intensity (AgRvs167): ≤ 0 | SPOT peptide array binding signal intensity (AgSho1): ≤ 0 | SPOT peptide array binding signal intensity (AgSla1-D1-D2): ≤ 0 | SPOT peptide array binding signal intensity (AgSla1-D3): 11 | SPOT peptide array binding signal intensity (CaAbp1-D1): ≤ 0 | SPOT peptide array binding signal intensity (CaAbp1-D2): ≤ 0 | SPOT peptide array binding signal intensity (CaBbc1): ≤ 0 | SPOT peptide array binding signal intensity (CaBem1-D1): ≤ 0 | SPOT peptide array binding signal intensity (CaBzz1-D1): 1240 | SPOT peptide array binding signal intensity (CaBzz1-D2): 66.8 | SPOT peptide array binding signal intensity (CaCyk3): ≤ 0 | SPOT peptide array binding signal intensity (CaFus1): ≤ 0 | SPOT peptide array binding signal intensity (CaHof1): ≤ 0 | SPOT peptide array binding signal intensity (CaHse1): ≤ 0 | SPOT peptide array binding signal intensity (CaLsb1): ≤ 0 | SPOT peptide array binding signal intensity (CaLsb4): ≤ 0 | SPOT peptide array binding signal intensity (CaMyo5): 795 | SPOT peptide array binding signal intensity (CaNbp2): ≤ 0 | SPOT peptide array binding signal intensity (CaRvs167): ≤ 0 | SPOT peptide array binding signal intensity (CaRvs167-3): 0.5 | SPOT peptide array binding signal intensity (CaSho1): ≤ 0 | SPOT peptide array binding signal intensity (CaSla1-D1-D2): ≤ 0 | SPOT peptide array binding signal intensity (CaSla1-D3): ≤ 0 | SPOT peptide array binding signal intensity (ScAbp1): ≤ 0 | SPOT peptide array binding signal intensity (ScBbc1): ≤ 0 | SPOT peptide array binding signal intensity (ScBem1-D1): ≤ 0 | SPOT peptide array binding signal intensity (ScBzz1-D1): 413 | SPOT peptide array binding signal intensity (ScBzz1-D2): ≤ 0 | SPOT peptide array binding signal intensity (ScCyk3): ≤ 0 | SPOT peptide array binding signal intensity (ScFus1): ≤ 0 | SPOT peptide array binding signal intensity (ScHof1): ≤ 0 | SPOT peptide array binding signal intensity (ScHse1): ≤ 0 | SPOT peptide array binding signal intensity (ScLsb1): ≤ 0 | SPOT peptide array binding signal intensity (ScLsb2): ≤ 0 | SPOT peptide array binding signal intensity (ScLsb3): ≤ 0 | SPOT peptide array binding signal intensity (ScLsb4): ≤ 0 | SPOT peptide array binding signal intensity (ScMyo3): 1370 | SPOT peptide array binding signal intensity (ScMyo5): 1840 | SPOT peptide array binding signal intensity (ScNbp2): ≤ 0 | SPOT peptide array binding signal intensity (ScPex13): ≤ 0 | SPOT peptide array binding signal intensity (ScRvs167): 0.167 | SPOT peptide array binding signal intensity (ScSho1): ≤ 0 | SPOT peptide array binding signal intensity (ScSla1-D1-D2): ≤ 0 | SPOT peptide array binding signal intensity (ScSla1-D3): ≤ 0 | SPOT peptide array binding signal intensity (SpAbp1-D1): ≤ 0 | SPOT peptide array binding signal intensity (SpBbc1): 1.5 | SPOT peptide array binding signal intensity (SpBzz1-D1): ≤ 0 | SPOT peptide array binding signal intensity (SpBzz1-D2): ≤ 0 | SPOT peptide array binding signal intensity (SpCyk3): ≤ 0 | SPOT peptide array binding signal intensity (SpHof1): ≤ 0 | SPOT peptide array binding signal intensity (SpHof1-2): ≤ 0 | SPOT peptide array binding signal intensity (SpHof1-3): 5.75 | SPOT peptide array binding signal intensity (SpHse1): 58.8 | SPOT peptide array binding signal intensity (SpLsb1): ≤ 0 | SPOT peptide array binding signal intensity (SpLsb4): ≤ 0 | SPOT peptide array binding signal intensity (SpMyo1): 1720 | SPOT peptide array binding signal intensity (SpNbp2): ≤ 0 | SPOT peptide array binding signal intensity (SpPex13): ≤ 0 | SPOT peptide array binding signal intensity (SpRvs167): ≤ 0 | SPOT peptide array binding signal intensity (SpSla1-D1-D2): ≤ 0 | SPOT peptide array binding signal intensity (SpSla1-D3): ≤ 0
